Experiment [1] has as its target Cell division control protein 42 homolog (Homo sapiens) (UniProt P60953). Kind of experiment: inhibition of fluorescent GTP binding to constitutively active Cdc42 – biochemical, multiplex bead flow cytometry, Bodipy-FL-GTP, dose response (AID 1333;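 active = fitted half-maximal concentration within the tested dose range, moderate curve steepness, a statistically real signal drop, and little compound fluorescence or tag-binding interference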). (In general: Flow cytometry measures light scatter and fluorescence of single cells or particles in a stream.)
Experiment [2] has the same target. The experiment is described as follows: inhibition of fluorescent GTP binding to wildtype Cdc42 – biochemical, multiplex bead flow cytometry, Bodipy-FL-GTP, dose response (AID 1334;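 active = fitted half-maximal concentration within the tested range, moderate curve steepness, significant signal drop, and little compound fluorescence or bead-linkage interference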). Conditions: bead-based flow cytometry, Bodipy-FL-GTP binding to GST-Cdc42; at 100 µM (top of the series) unless noted.
Experiment [3] deals with GTPase HRas (Homo sapiens) (UniProt P01112). The experiment is described as follows: Ras wt fluorescent GTP loading blockade – biochemical, wildtype, multiplex bead flow cytometry, dose response (AID 1335;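 active = fitted half-maximal concentration within 10 nM to 100 µM, steepness 0.5 to 2, significant signal drop, low assay interference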). Conditions: bead-based flow cytometry, Bodipy-GTP binding to GST-Ras; at 100 µM (top of the series) unless noted.
In experiment [4] the test system is Ras-related protein Rab-7a (dog), GTP binding. The experiment is described as follows: blockers of fluorescent GTP binding to Rab7 – biochemical, wildtype, multiplex bead flow cytometry, dose response (AID 1336; call rule not given here).
The target of experiment [5] is Ras-related C3 botulinum toxin substrate 1 (Homo sapiens) (UniProt P63000). Kind of experiment: inhibition of wildtype Rac1 nucleotide loading – biochemical, multiplex bead flow cytometry, dose response (AID 1340). Particulars: GST-Rac1 beads, Bodipy-FL-GTP binding; at 100 µM (top of the series) unless noted.
For experiment [6], the target named is GTPase HRas (Homo sapiens) (UniProt P01112). The experiment is described as follows: blockade of GTP loading onto mutant Ras – biochemical, activated mutant, multiplex bead flow cytometry, dose response (AID 1341;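 active = dose-response curve with midpoint inside the tested range, moderate steepness, significant amplitude and little compound fluorescence or bead-attachment interference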;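 also: GST-tagged constitutively activated Ras mutant immobilized on beads and multiplexed with other GTPases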).

For part of these data: Measured potencies and affinities stand elsewhere. Calls of active or inactive are those of the source.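 The calls were made as follows, unless noted: active = dose curve with midpoint inside tested range, moderate steepness, plateau gap beyond fit error, low compound glow and bead-link interference; inactive = the rest.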

GTPase HRas (Homo sapiens), sequence (P01112 whole entry, looked up): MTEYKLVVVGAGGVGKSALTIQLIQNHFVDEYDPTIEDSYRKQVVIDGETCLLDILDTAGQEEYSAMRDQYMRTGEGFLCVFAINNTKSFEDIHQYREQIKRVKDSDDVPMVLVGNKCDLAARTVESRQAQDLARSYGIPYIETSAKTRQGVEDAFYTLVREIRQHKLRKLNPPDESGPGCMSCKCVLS
Cell division control protein 42 homolog (Homo sapiens), sequence (P60953 whole entry, looked up): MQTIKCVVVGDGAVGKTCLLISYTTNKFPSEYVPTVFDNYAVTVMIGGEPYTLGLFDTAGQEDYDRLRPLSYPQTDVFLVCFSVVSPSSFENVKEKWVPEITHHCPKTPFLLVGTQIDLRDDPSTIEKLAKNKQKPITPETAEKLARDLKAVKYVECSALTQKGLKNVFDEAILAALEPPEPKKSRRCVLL

As to `COCCOC(=O)c1c(C)oc2ccc(OC(=O)c3ccc4c(c3)OCO4)cc12`, the outcome in experiment [1], in experiment [4] and in experiment [6] was inactive. Further, in experiment [2], the fluorescence, percent of control (lower = inhibition) worked out at 31.7%. Further, in experiment [3], the GTP binding, percent of control was found to be 83.9%. In experiment [5], this compound displayed a GTP binding signal, raw median fluorescence (lower = inhibition) (MCF (arbitrary fluorescence units)) of 262.
As for `CCN(CC)c1ccc(/C=c2/sc3nnc(-c4ccccc4C)n3c2=O)cc1`, the compound was called inactive in experiment [1], in experiment [4] and in experiment [6]. Besides, in experiment [2], the fluorescence, percent of control (lower = inhibition) turned out to be 120%. Besides, the GTP binding, percent of control in experiment [3] was 123%. This compound displayed a GTP binding signal, raw median fluorescence (lower = inhibition) (MCF (arbitrary fluorescence units)) in experiment [5] of 236.
Turning to `C=CC#CC[N+]1(CC#Cc2ccccc2)CCOCC1`, the compound was called inactive in experiment [1], in experiment [4] and in experiment [6]. Besides, in experiment [2], the fluorescence, percent of control (lower = inhibition) worked out at 97.9%. This compound had a GTP binding, percent of control in experiment [3] of 95.4%. Besides, the GTP binding signal, raw median fluorescence (lower = inhibition) (MCF (arbitrary fluorescence units)) in experiment [5] came out at 537.
For `CCCCCN1CC(O)=C(c2nc(-c3ccc(Cl)cc3)cs2)C1=N`, the call in experiment [1], in experiment [4] and in experiment [6] was inactive. Besides, the fluorescence, percent of control (lower = inhibition) in experiment [2] was found to be 88.4%. The same compound returned a GTP binding, percent of control in experiment [3] of 167%. This compound had a GTP binding signal, raw median fluorescence (lower = inhibition) (MCF (arbitrary fluorescence units)) in experiment [5] of 184.
For `Cc1ccc2c(c1)c1nnc(SCC(=O)N3CCCc4ccccc43)nc1n2CC(=O)O`, the call in experiment [1], in experiment [4] and in experiment [6] was inactive. Besides, in experiment [2], the fluorescence, percent of control (lower = inhibition) turned out to be 17.6%. In experiment [3], this compound returned a GTP binding, percent of control of 37.8%. In experiment [5], the GTP binding signal, raw median fluorescence (lower = inhibition) (MCF (arbitrary fluorescence units)) is 96.4.
`COc1c(C)cc(Br)cc1C(=O)O`: the compound was classed as inactive in experiment [1], in experiment [4] and in experiment [6]. Besides, the fluorescence, percent of control (lower = inhibition) in experiment [2] is 46.9%. In experiment [3], this compound yielded a GTP binding, percent of control of 97%. Also, the GTP binding signal, raw median fluorescence (lower = inhibition) (MCF (arbitrary fluorescence units)) in experiment [5] came to 59.3.
With `O=S1(=O)N=C(N=Nc2c(O)[nH]c3ccccc23)c2ccccc21`, the compound was called inactive in experiment [1], in experiment [4] and in experiment [6]. Moreover, the fluorescence, percent of control (lower = inhibition) in experiment [2] was found to be 27.7%. This compound also displayed a GTP binding, percent of control in experiment [3] of 62.5%. Further, the GTP binding signal, raw median fluorescence (lower = inhibition) (MCF (arbitrary fluorescence units)) in experiment [5] was 129.
Regarding `Cc1ccc(OCCn2cc(C(=O)O)c3ccccc32)cc1C`, the result in experiment [1], in experiment [4] and in experiment [6] was inactive. The fluorescence, percent of control (lower = inhibition) in experiment [2] came to 60.4%. Moreover, the GTP binding, percent of control in experiment [3] stood at 85.4%. The GTP binding signal, raw median fluorescence (lower = inhibition) (MCF (arbitrary fluorescence units)) in experiment [5] amounted to 32.5.
On to `Cc1cc(N=NC(=O)c2ccccc2O)c2ccccc2c1O`, for which the compound was called inactive in experiment [1], in experiment [4] and in experiment [6]. The fluorescence, percent of control (lower = inhibition) in experiment [2] amounted to 36.1%. The compound further registered a GTP binding, percent of control in experiment [3] of 85.2%. Further, in experiment [5], the GTP binding signal, raw median fluorescence (lower = inhibition) (MCF (arbitrary fluorescence units)) worked out at 243.
As for `C=CCn1c(COc2ccc(F)cc2)nnc1SCC(=O)c1c[nH]c2c(CC)cccc12`, the result in experiment [1], in experiment [4] and in experiment [6] was inactive. For the same compound, the fluorescence, percent of control (lower = inhibition) in experiment [2] was determined as 50.5%. The GTP binding, percent of control in experiment [3] came out at 60.7%. In addition, in experiment [5], the GTP binding signal, raw median fluorescence (lower = inhibition) (MCF (arbitrary fluorescence units)) amounted to 190.
On to `Cc1[nH]c2ccccc2c1C(=O)CNc1nccs1`, for which the result in experiment [1], in experiment [4] and in experiment [6] was inactive. Moreover, the fluorescence, percent of control (lower = inhibition) in experiment [2] worked out at 50.6%. The GTP binding, percent of control in experiment [3] stood at 58%. This compound also had a GTP binding signal, raw median fluorescence (lower = inhibition) (MCF (arbitrary fluorescence units)) in experiment [5] of 0.
As for `COc1ccc(-c2csc(NC(=S)NC(=O)c3cccs3)n2)cc1OC`, the outcome in experiment [1], in experiment [4] and in experiment [6] was inactive. In experiment [2], the fluorescence, percent of control (lower = inhibition) was determined as 36.6%. The compound also showed a GTP binding, percent of control in experiment [3] of 78.1%. In experiment [5], this compound yielded a GTP binding signal, raw median fluorescence (lower = inhibition) (MCF (arbitrary fluorescence units)) of 176.
In the case of `COc1ccc(C(CC(=O)O)NC(=O)c2cc3cc(Br)ccc3oc2=O)cc1OC` (stereo unspecified), the call in experiment [1], in experiment [4] and in experiment [6] was inactive. In addition, in experiment [2], the fluorescence, percent of control (lower = inhibition) turned out to be 31%. In experiment [3], this compound yielded a GTP binding, percent of control of 78.7%. The GTP binding signal, raw median fluorescence (lower = inhibition) (MCF (arbitrary fluorescence units)) in experiment [5] was determined as 213.
Regarding `Fc1cccc(CSc2ccc3nnc(-c4cccnc4)n3n2)c1`, the result in experiment [1], in experiment [4] and in experiment [6] was inactive. The fluorescence, percent of control (lower = inhibition) in experiment [2] amounted to 33.8%. This compound also yielded a GTP binding, percent of control in experiment [3] of 73.3%. Besides, the GTP binding signal, raw median fluorescence (lower = inhibition) (MCF (arbitrary fluorescence units)) in experiment [5] amounted to 183.
In the case of `Cn1c(SCCOc2ccccc2F)nc2ccccc2c1=O`, the compound was classed as inactive in experiment [1], in experiment [4] and in experiment [6]. Also, the fluorescence, percent of control (lower = inhibition) in experiment [2] came out at 29.1%. The same compound displayed a GTP binding, percent of control in experiment [3] of 71.9%. The same compound came in with a GTP binding signal, raw median fluorescence (lower = inhibition) (MCF (arbitrary fluorescence units)) in experiment [5] of 158.
As for `COc1cc(/C=N/NC(=O)CCN2CCN(c3ccccc3)CC2)cc(OC)c1OC`, the compound was called inactive in experiment [1], in experiment [4] and in experiment [6]. In experiment [2], the fluorescence, percent of control (lower = inhibition) was 34.6%. This compound registered a GTP binding, percent of control in experiment [3] of 77.3%. The compound further gave a GTP binding signal, raw median fluorescence (lower = inhibition) (MCF (arbitrary fluorescence units)) in experiment [5] of 236.

The values above are taken from PubChem BioAssay.
